This is an account of results in PubChem BioAssay AID504377 (National Center for Advancing Translational Sciences (NCATS), 2011).

The source made the active and inactive calls. The rule behind the calls is not given here.

The assay can be described thus: Immunofluorescence assay for phosphorylation of ATM-targeted proteins for Identifying a Potential Treatment of Ataxia-Telangiectasia: SAR for Probe. To be noted: F2111 A-T fibroblasts, KAP-1 pS824 immunofluorescence, NCS. An excerpt:
NIH Chemical Genomics Center [NCGC] NIH Molecular Libraries Probe Centers Network [MLPCN] MLPCN Grant: MH089030-01 Assay Submitter (PI): Wei Zheng and Yosef Shiloh Ataxia-telangiectasia (A-T) is a devastating and progressive disease for which, there is no cure. Although A-T is a multisystem disease, it is stereotyped characterized by its neurological symptoms such as truncal ataxia, due to cerebellar cortical degeneration of the Purkinje and granule cells. Other symptoms of A-T are telangiectasias (dilated blood vessels), primary immunodeficiency, marked sensitivity to ionizing radiation (IR), chromosomal instability and predisposition to cancer. The underlying genetic cause of A-T is null mutations in the ATM (A-T mutated) gene. ATM is a nuclear serine/threonine kinase that functions as a master regulator of the cellular responses to double strand breaks (DSBs) in the DNA. Upon activation by DSBs, ATM phosphorylates a plethora of downstream targets, including KAP-1 on […]. KAP-1 phosphorylation occurs shortly in response to DSBs and mediates global chromatin relaxation, which facilitates DSB repair. To screen for small molecules that will compensate for the loss of ATM in cells derived from A-T patients, we monitored KAP-1 phosphorylation as a readout for ATM-like activity using an AlphaLISA assay. […]
With `CC(=O)c1c(O)c(C)c(O)c(Cc2c(O)c3c(c(C(=O)/C=C/c4ccccc4)c2O)OC(C)(C)C=C3)c1O`, the Potency was 10 µM (active).
